Test results published in PubChem BioAssay AID602293 (National Center for Advancing Translational Sciences (NCATS), 2012).
The whole screen tested about 1,300 compounds, of which about 30 (2%) were called active. Inconclusive results (about 10%) are left out. The list comes from a sample in which actives are over-represented; it also holds similar structures and randomly drawn compounds. Unmarked numbers belong to inactive results. Calls follow the shape of the dose curve; as a rule, active = well fitted inhibition curve with a large enough effect; inconclusive = small, poorly fitted or top-dose-only effect; inactive = flat fitted curve, though single readings scatter.

Assay: qHTS for antagonists of the Thyroid Stimulation Hormone Receptor: Hit Validation in HTRF Activity in a Luteinizing Hormone Receptor Cell Line
Details: LHR-expressing cell line, cAMP HTRF, antagonist mode; series mostly up to 58 µM; activity change, negative = inhibition: at the top concentration
Outline: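 HEK 293 cells stably expressing LH receptor, in DMEM with 10% FCS and 100 uM RO 20-1724, incubated with compound 30 min at room temperature. cAMP measured by competitive HTRF (anti-cAMP cryptate vs cAMP-d2), excitation 330 nm, emissions 615 and 660 nm.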
% is scaled to controls: 0 for no effect and ±100 for the full control effect; potency is read from the fitted curve at half-maximal effect.

Structure (SMILES)	activity change, negative = inhibition	Potency
Cn1c(=O)c(C(=O)NNC(=O)c2cccc(Cl)c2)c(O)c2ccccc21	-1.11%	
COc1ccc(OC)c(CCNC(=O)Cn2nc(C)c3c(C)n(-c4ccc(C)cc4)nc3c2=O)c1	-2.32%	
CCOc1ccccc1N1CCN(C(=O)CCCN2C(=O)c3cccc4cccc(c34)C2=O)CC1	1.98%	
COC(=O)c1ccc(CN2C(=O)NC(Cc3c[nH]c4ccccc34)C2=O)cc1 (stereo not given)	0.496%	
CCCSc1nsc(NC(=O)Nc2ccc(F)cc2F)n1	-2.2%	
COc1ccc(CNC(=O)Cn2nc(Cc3cccnc3)c3ccccc3c2=O)cc1	-0.39%	
O=C(Nc1nc(-c2ccc(Cl)cc2Cl)cs1)c1ccc(OCC2CCCO2)cc1 (stereo not given)	-6.16%	
CCOc1cc(N2CCOCC2)c(OCC)cc1NC(=O)c1cccc(S(=O)(=O)N2CCOCC2)c1	-2.11%	
Cc1cccc(/C=C/C(=O)c2cc(Br)ccc(=O)c2O)c1	-0.0449%	
O=S(=O)(c1ccc(SCc2ccc(Cl)cc2)nc1)N1CCCC1	-7.02%	
COc1ccc(CCNC2=C(Cl)C(=O)N(CCc3ccc(OC)c(OC)c3)C2=O)cc1OC		37.9 µM (active)
Clc1ccccc1CN(Cc1ccccc1)c1ncnc2nc[nH]c12	1.01%	
CCC(C)(C)C1CCC(NC(=O)N2CCN(c3ccccc3O)CC2)CC1 (stereo not given)	-0.692%	
CC1CC1C(=O)N1CCN(S(=O)(=O)c2cc(C(F)(F)F)cc(C(F)(F)F)c2)CC1 (stereo not given)	2.61%	
COc1cc(/C=N/OCC(=O)NC23CC4CC(CC(C4)C2)C3)ccc1OCc1ccccc1	-8.02%	
CCn1c(Cl)c(C=O)s/c1=N\S(=O)(=O)c1ccccc1		37.9 µM (active)
CCCCNc1c(-c2cccc(-c3ccc(OC)cc3)c2)nc2ccc(C)cn12	-0.0927%	
O=[N+]([O-])c1ccc(Sc2cccc[n+]2[O-])c2nonc12		23.9 µM (active)
COc1ccc(/C=N/NC(=O)c2ccoc2C)cc1COc1c(C)cccc1C	-7.58%	
C=C(C)CNc1cc(S(=O)(=O)N2CCOCC2)ccc1Oc1ccccc1	-2.45%	
CN(c1cccc(NC(=O)c2ccc(Cl)c(S(=O)(=O)Nc3ccccc3)c2)c1)S(C)(=O)=O	1.14%	
O=C(NC(Nc1nc2ccc([N+](=O)[O-])cc2s1)(C(F)(F)F)C(F)(F)F)c1cccnc1	-2.25%	

Structure (SMILES)	activity change, negative = inhibition	Potency
CC1Cc2ccccc2N1C(=O)COC(=O)/C=C/c1cccc(F)c1 (stereo not given)	-1.41%	
CSc1nc(-c2ccc(Cl)cc2Cl)[nH]c(=O)c1C#N	-0.495%	
COc1ccc(OC)c(NC(=O)CSc2ncnc3c2cnn3-c2ccccc2Cl)c1	-8.87%	
CC(C)(C)C(=O)NC(NC(=S)Nc1sc2c(c1C#N)CCCC2)C(Cl)(Cl)Cl (stereo not given)	0.759%	
CCc1ccc(-c2cc(C)no2)cc1S(=O)(=O)N1CCN(c2ccccn2)CC1	-2.05%	
COc1ccc(NS(=O)(=O)c2cc(-c3cnc(C4CC4)o3)ccc2C)cc1	-3.75%	
Cc1ccc(-n2c(Cl)c(Cl)nc(Cl)c2=O)cc1		37.9 µM (active)
COc1ccccc1-n1cnc2cc(NS(=O)(=O)c3ccc(Br)cc3)ccc21	0.0454%	
CCOC(=O)Cc1csc(NC(=O)COc2ccc(N(C)S(=O)(=O)c3cccs3)cc2)n1	-4.36%	
O=C(Nc1ccc(Cl)c(S(=O)(=O)N2CCOCC2)c1)c1ccc(OCC2CCCO2)cc1 (stereo not given)		37.9 µM (active)
CC1CCN(c2ccccc2NC(=O)c2cc([N+](=O)[O-])ccc2N2CCOCC2)CC1	-3.69%	
CC(C)(C)OC(=O)NCCCCCc1cn([C@@H](CO)C(=O)NCCCCCCCCCCC(=O)N2CCN(C(=O)OC(C)(C)C)CC2)nn1		37.9 µM (active)
O=S1(=O)C=C(Sc2nc3cc(Cl)ccc3o2)c2ccccc21	-7.43%	
COc1ccc(CN(C)C(=O)COC(=O)c2ccc(-c3ccccc3)cc2)c(OC)c1OC	-1.51%	
O=C1C(Cl)=C(Nc2ccc(O)cc2)C(=O)c2ccccc21	-6.39%	
CCOc1ccc2nc(SC3CC(=O)N(c4ccccc4)C3=O)sc2c1 (stereo not given)	1.87%	
CC(C)C[C@H](N)c1nnc(S(=O)(=O)Cc2ccc(F)cc2)o1	-0.792%	
Cc1csc(NC(=O)c2cc3c(C)nn(Cc4ccccc4Cl)c3s2)n1	-3.84%	
COc1cc(C(C(=O)NCc2ccccc2)N(C(=O)c2snc(C(N)=O)c2N)C2CCCC2)cc(OC)c1OC (stereo not given)	-0.39%	
COc1cccc(-c2nc(-c3ccc(NC(=O)c4cccnc4)cc3)no2)c1	-3.43%	
CCC(=O)NC1=C(Cl)C(=O)C(NC(=O)CC)=C(Cl)C1=O		30.1 µM (active)
COc1ccc(Cc2nc(C(=O)Nc3ccc(Cl)cc3)cs2)cc1	-1.91%	

Structure (SMILES)	activity change, negative = inhibition	Potency
O=S(=O)(Nc1cccc(-c2cn3cccnc3n2)c1)c1ccc(-c2ccccc2)cc1	-0.336%	
O=C1CCCN1c1ccc(S(=O)(=O)Oc2ccc(Cl)cc2)cc1[N+](=O)[O-]	-4.4%	
Cc1ccc(-c2cc(C(=O)Nc3ccncc3)c3ccccc3n2)cc1	-2.05%	
c1ccc2c(Cn3nnc4ccccc43)cccc2c1	2.75%	
CC(Sc1nn(-c2ccc(F)cc2)c(=S)s1)C(=O)c1c(N)n(C)c(=O)n(C)c1=O (stereo not given)	-2.58%	
COc1ccccc1CNC(=O)CSc1nc(N)c(C#N)c(-c2cccs2)c1C#N	-0.0637%	
O=C1C=CC(=O)N1CCCCCCN1C(=O)C=CC1=O		33.8 µM (active)
COC(=O)c1c(NC(NC(C)=O)C(Cl)(Cl)Cl)sc2c1CCCC2 (stereo not given)	1%	
CCn1nc(C)cc1-c1nnc(Sc2ncc([N+](=O)[O-])s2)n1C		37.9 µM (active)
Cc1cc(-n2c(C)cc(C(=O)CSc3[nH]c(=O)cc(C(F)(F)F)c3C#N)c2C)no1	2.79%	
O=C(Nc1ccc(SC(F)F)cc1)c1ccc2c(=O)n3c(nc2c1)CCC3	-2.9%	
Cc1ccc(-c2nc3ccc(C(=O)O)cc3nc2-c2ccc(C)cc2)cc1	-1.76%	
Cc1ccc(NC(=O)c2nc(S(=O)(=O)Cc3ccccc3C)ncc2Cl)cc1C	-0.454%	
O=C1C(SCCO)=C(SCCO)C(=O)c2ccccc21		26.9 µM (active)
CC(=O)c1ccc(N(C(=O)CNC(=O)c2ccco2)C(C(=O)NC2CCCC2)c2ccncc2)cc1 (stereo not given)	-0.321%	
COc1ccc(S(=O)(=O)Nc2ccc(C)cc2)cc1N(C)S(=O)(=O)c1ccc(Cl)cc1	-3.51%	
O=C(NC1CCCCC1)C(c1cccs1)N(Cc1cccs1)C(=O)c1cccs1 (stereo not given)	-9.17%	
CCN(CC)S(=O)(=O)c1ccc(Oc2ccc(S(=O)(=O)N(CC)CC)cc2)cc1	-2.52%	
Cc1c(N=Nc2c(-c3ccc([N+](=O)[O-])cc3)[nH]n(C(N)=S)c2=O)cccc1[N+](=O)[O-]	2.29%	
Cc1cccc(N2CCN(S(=O)(=O)c3ccc4c(c3)NC(=O)CS4)CC2)c1C	-1.48%	
Cc1cccc2c1NC(=O)C2(c1ccc(O)cc1)c1ccc(O)cc1	-2.97%	
